Reference: PubChem BioAssay AID1159580 (chemical genetic matrix, 2015)
The campaign covered roughly 5,500 compounds. About 2,000 (36%) were called active. About 18% were inconclusive and are not listed. No stated cut-off is given here; in the data, active means normalized growth mostly below about 0.91 (no sharp cut-off); inconclusive means no clear call, values can overlap the other calls; inactive means mostly above about 0.92. This is one part of the list.

Assay: chemical genetic growth profiling, strain panel (AID 1159580);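 further: tested at 20 µM; growth read once vehicle control cultures reached saturation at 30 °C; 1 = growth at the plate median or of vehicle wells; lower values mean less growth of the strain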
Conditions: S. cerevisiae deletion strains, growth OD
[1] = locus YHR030C, strain SLT2, active compounds read low

Measured: normalized growth

Cc1onc(-c2ccccc2)c1-c1nc(CSc2ccc(C(F)(F)F)cn2)no1
inactive: locus YAL013W, strain DEP1, active compounds read low 1.03 | locus YBR229C, strain ROT2, active compounds read low 0.973 | locus YCL061C, strain MRC1, active compounds read low 0.991 | locus YDL101C, strain DUN1, active compounds read low 0.968 | locus YDR150W, strain NUM1, active compounds read low 1.02 | locus YEL061C, strain CIN8, active compounds read low 0.975 | locus YGR078C, strain PAC10, active compounds read low 1 | [1] 0.818 | locus YHR087W, strain rtc3, active compounds read low 0.984 | locus YJL187C, strain SWE1, active compounds read low 0.977 | locus YJR043C, strain POL32, active compounds read low 0.957 | locus YJR075W, strain HOC1, active compounds read low 0.995 | locus YLR039C, strain RIC1, active compounds read low 0.947 | locus YLR058C, strain SHM2 (second series), active compounds read low 0.957 | locus YLR085C, strain ARP6, active compounds read low 1.06 | locus YLR262C, strain YPT6, active compounds read low 0.93 | locus YML094W, strain GIM5, active compounds read low 1.02 | locus YMR219W, strain ESC1, active compounds read low 0.975 | locus YMR263W, strain SAP30, active compounds read low 0.971 | locus YMR307W, strain GAS1, active compounds read low 1.02 | locus YNL153C, strain GIM3, active compounds read low 1.02 | locus YNL298W, strain CLA4 (second series), active compounds read low 1.02 | locus YNL322C, strain KRE1, active compounds read low 0.964 | locus YNR030W, strain Alg12, active compounds read low 1.01 | locus YOL006C, strain TOP1, active compounds read low 0.946 | locus YPL055C, strain LGE1, active compounds read low 1.06 | locus YPL241C, strain CIN2, active compounds read low 0.93 | locus YPR135W, strain CTF4, active compounds read low 1.33

Cc1onc(-c2ccccc2)c1C(=O)Sc1ccc(C(F)(F)F)cn1
inactive: locus YAR019C, strain CDC15, active compounds read low 0.941 | locus YBL105C, strain PKC1, active compounds read low 0.961 | locus YBR135W, strain CKS1, active compounds read low 0.965 | locus YBR136W, strain MEC1, active compounds read low 0.955 | locus YBR160W, strain CDC28, active compounds read low 0.967 | locus YDL017W, strain CDC7, active compounds read low 0.967 | locus YDL028C, strain MPS1, active compounds read low 0.958 | locus YDL108W, strain KIN28, active compounds read low 0.974 | locus YDL132W, strain cdc53, active compounds read low 0.951 | locus YDR052C, strain DBF4, active compounds read low 0.977 | locus YDR054C, strain cdc34, active compounds read low 0.937 | locus YDR226W, strain ADK1, active compounds read low 0.963 | locus YFL009W, strain cdc4, active compounds read low 0.951 | locus YFL029C, strain CAK1, active compounds read low 0.949 | locus YFR003C, strain YPI1, active compounds read low 0.971 | locus YFR028C, strain CDC14, active compounds read low 0.968 | locus YGR092W, strain DBF2, active compounds read low 0.799 | locus YHR079C, strain IRE1, active compounds read low 0.712 | locus YIL147C, strain SLN1, active compounds read low 0.955 | locus YJR016C, strain ILV3, active compounds read low 0.973 | locus YKL048C, strain ELM1, active compounds read low 0.933 | locus YKL101W, strain HSL1, active compounds read low 0.817 | locus YKL193C, strain SDS22, active compounds read low 0.952 | locus YLR133W, strain CKI1, active compounds read low 0.749 | locus YMR001C, strain CDC5, active compounds read low 0.952 | locus YMR205C, strain PFK2 (second series), active compounds read low 0.882 | locus YMR277W, strain FCP1, active compounds read low 0.943 | locus YNL006W, strain LST8, active compounds read low 0.979 | locus YNL020C, strain ARK1, active compounds read low 0.874 | locus YNL161W, strain CBK1, active compounds read low 0.951 | locus YNL207W, strain RIO2, active compounds read low 0.961 | locus YNL222W, strain SSU72, active compounds read low 0.918 | locus YNL307C, strain MCK1 (second series), active compounds read low 0.683 | locus YOL078W, strain AVO1, active compounds read low 0.948 | locus YOR061W, strain CKA2, active compounds read low 0.765 | locus YOR231W, strain MKK1, active compounds read low 0.732 | locus YOR329C, strain SCD5, active compounds read low 0.96 | locus YPL153C, strain RAD53, active compounds read low 0.661 | locus YPL209C, strain IPL1, active compounds read low 0.961 | locus YPR025C, strain CCL1, active compounds read low 0.954 | locus YPR106W, strain ISR1, active compounds read low 0.939 | locus YPR111W, strain DBF20, active compounds read low 0.946 | strain NNK1, active compounds read low 0.963 | strain TSCII, active compounds read low 0.937
active: locus YDL214C, strain PRR2, active compounds read low 0.217 | locus YDR477W, strain SNF1, active compounds read low 0.187 | locus YER123W, strain YCK3, active compounds read low 0.465 | locus YER133W, strain GLC7, active compounds read low 0.249 | locus YFR019W, strain FAB1, active compounds read low 0.739 | locus YGR040W, strain KSS1, active compounds read low 0.227 | locus YGR052W, strain FMP48, active compounds read low 0.242 | [1] 0.317 | locus YHR082C, strain KSP1, active compounds read low 0.256 | locus YHR205W, strain SCH9, active compounds read low 0.343 | locus YJL095W, strain BCK1, active compounds read low 0.424 | locus YJR066W, strain TOR1 (second series), active compounds read low 0.343 | locus YJR066W, strain TOR1, active compounds read low 0.283 | locus YKL203C, strain TOR2, active compounds read low 0.53 | locus YLR113W, strain HOG1, active compounds read low 0.184 | locus YML070W, strain DAK1, active compounds read low 0.587 | locus YNL183C, strain NPR1, active compounds read low 0.106 | locus YOL136C, strain PFK27, active compounds read low 0.583 | locus YOR119C, strain RIO1, active compounds read low 0.471 | locus YPL256C, strain CLN2, active compounds read low 0.209
